CHT allo act: allosteric activators of human choline transporter CHT. AID 488977. Q9GZV3. 310,000 compounds, 0.49% hits. CHT-expressing cells, membrane potential dye, choline EC20; stronger effect = higher value; LV-AA mutant CHT in HEK293 cells. B-score at 10 µM;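 active = initial fluorescence not abnormally high and integrated response B-score, plate-corrected, over 3 SD above library mean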
Target sequence (Q9GZV3 whole entry, looked up): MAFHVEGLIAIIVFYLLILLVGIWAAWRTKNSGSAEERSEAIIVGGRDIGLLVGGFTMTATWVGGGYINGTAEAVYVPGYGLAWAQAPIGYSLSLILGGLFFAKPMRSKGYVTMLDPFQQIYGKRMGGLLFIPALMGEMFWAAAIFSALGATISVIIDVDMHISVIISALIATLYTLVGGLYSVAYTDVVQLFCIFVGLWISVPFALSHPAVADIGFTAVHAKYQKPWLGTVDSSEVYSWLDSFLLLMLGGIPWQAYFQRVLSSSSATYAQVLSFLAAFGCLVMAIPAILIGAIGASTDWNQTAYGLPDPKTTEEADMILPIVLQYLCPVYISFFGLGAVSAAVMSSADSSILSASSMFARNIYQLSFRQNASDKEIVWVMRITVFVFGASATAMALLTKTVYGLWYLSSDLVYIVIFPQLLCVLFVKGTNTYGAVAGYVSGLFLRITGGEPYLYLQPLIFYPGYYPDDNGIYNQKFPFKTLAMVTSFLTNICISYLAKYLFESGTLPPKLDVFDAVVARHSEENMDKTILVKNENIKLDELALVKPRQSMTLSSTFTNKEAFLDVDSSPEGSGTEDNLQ
NALP1 yeast inh: NALP1 inhibition; 280,000 compounds, 0.61% hits; S. cerevisiae NALP1/ASC/caspase-1 growth, X-gal OD620, 72 h; inhibition, % at 10 µM; in the data active = inhibition mostly above about 24%, no sharp cut-off; inactive = mostly below about 32%
CHT block: human CHT choline transport inhibition. AID 488975. Q9GZV3. 310,000 compounds, 0.86% hits. CHT-expressing cells, membrane potential dye, choline response; stronger effect = lower value. B-score at 10 µM;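 active = B-score over 3 SD under the library average, and starting fluorescence ratio not unusually high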;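 also: choline stimulus applied at its EC90 after an EC20 pre-addition; B-score computed on integrated fluorescence ratio after choline addition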
Bfl-1 A1 inh: inhibitors of the anti-apoptotic protein A1, read as caspase activation; caspase activation, % (test concentration not listed); MEF A1-2A-BIM cells, Caspase-Glo 3/7 luminescence, 3 h; percent of clofoctol response, vehicle zero; 330,000 compounds, 0.066% hits;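 active = over half of replicate activation scores above 10%, or exactly half above 10 with the replicate mean above 10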
Mot1-301 SUMO: blocks SUMOylation pathway, rescuing yeast Mot1-301 growth. AID 2716. growth rescue, % at 18.8 µM. 320,000 compounds, 1% hits. S. cerevisiae Mot1-301 growth rescue, ATP luminescence, 38.5C; percent above DMSO median, 100 means doubled;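 active = every valid replicate shows activation above 250% relative to neutral control wells; inactive = the rest, any valid replicate at or below 250%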;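 also: OY570 slx delta 5 strain wells were the positive control but not used for scaling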
NLRP3 yeast inh: blocks the NALP3 inflammasome reconstituted in yeast; Yeast reconstituted NLRP3/ASC/caspase-1, beta-gal luminescence, 24 h; AID 2825; 330,000 compounds, 0.39% hits; inhibition, % at 10 µM;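 active = inhibition of 50% or more; inactive = inhibition below 50%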;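 also: plate controls were induced DMSO wells for no effect and uninduced yeast grown without galactose for full effect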
NALP3 yeast conf: NALP3 inhibition confirmation in yeast; 1,300 compounds, 81% hits; yeast expressing human NALP3, luminescence; inhibition, % at 10 µM; shares compounds with NLRP3 yeast inh; AID 435006; in the data active = inhibition above about 48%
Casp1 ASC ctr: counter-screen for NALP3 inhibitors: yeast caspase-1-ASC; 1,000 compounds, 66% hits; inhibition, % at 10 µM; shares compounds with NLRP3 yeast inh; yeast expressing Caspase-1-ASC, luminescence counter screen
NALP3 retest: confirmation retest of NALP3 inhibitors in yeast; shares compounds with NLRP3 yeast inh; yeast expressing human NALP3, luminescence read-out; inhibition, % at 10 µM; 1,000 compounds, 53% hits; AID 488794
CHT inh conf: confirmation of human choline transporter CHT inhibitors; shares compounds with CHT block; CHT-expressing cells, choline membrane potential dye; LV-to-AA substituted CHT, HEK293 cells; CHT activity remaining % of control (stronger effect = lower value), % at 10 µM; 2,400 compounds, 70% hits; AID 493221;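 active = choline transporter activity left, mean of duplicates at 10 µM, below buffer-only control mean minus 3 SD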;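 also: depolarization triggered by choline at its EC90 following an EC20 pre-addition; 0% = hemicholinium-3 full block and 100% = buffer-only control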
HEK293 CHT ctr: counter-screen for CHT inhibitors: effect in parental HEK293 cells; shares compounds with CHT block; membrane potential dye, choline response; active = decrease or increase beyond buffer ±3SD; membrane potential ratio readout (active if shifted either direction beyond buffer ±3SD; no single direction) at 10 µM; 2,400 compounds, 4% hits;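 also: parental cells lack the transporter so any hit is non-specific; ratio is peak minus trough fluorescence over baseline after EC90 choline challenge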
CHT activ conf: confirmation of human choline transporter (CHT) activators; CHT-expressing cells, membrane potential dye fluorescence (FDSS); % of choline EC20–EC90 response window; HEK293 expressing CHT LV-AA mutant; choline added at its EC20; activation, % at 10 µM; shares compounds with CHT allo act; 2,500 compounds, 91% hits; AID 504833;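 active = primary screen active, with duplicate mean activation above negative control mean plus 3 SD, cut at about 11% in these data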
HEK293 MP dye: activity in parental HEK293 cells lacking CHT; shares compounds with CHT allo act; membrane potential dye fluorescence (FDSS); measured after EC20 choline addition; ratio readout change at 10 µM, hits read low; 2,500 compounds, 62% hits;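 active = duplicate-averaged ratio beyond 3 SD from buffer wells, up or down, though filed actives are nearly all decreases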
* hit, by the source's call; i = inactive; . = not tested or not shown. Shown are actives, neighbours in structure and some others; about 3% of the full set was active somewhere. Rule as the data show it, unless noted: active = inhibition above about 50%; inactive = the rest.

SMILES | CHT allo act | NALP1 yeast inh | CHT block | Bfl-1 A1 inh | Mot1-301 SUMO | NLRP3 yeast inh | CHT inh conf | HEK293 CHT ctr | others
COc1cc(CNCCc2ccccc2)cc(Br)c1OCC(=O)Nc1ccccc1C | i | 23 | -8.4* | 1 | . | 54* | 43%* | i | NALP3 yeast conf=44;Casp1 ASC ctr=36;NALP3 retest=45
CCN(CC)c1ccc(C(=O)NNC(=O)CNC(=O)c2ccco2)cc1 | . | . | . | . | . | 4 | . | .
COC(=O)/C=C/C(=O)N1CCN(c2ccccc2)CC1 | i | 24 | i | 1 | -9 | . | . | .
O=C(CN1CCN(c2ccccc2)CC1)Nc1c(C(=O)C2CC2)oc2ccccc12 | i | -5 | i | 0 | 57 | 19 | . | .
COC(=O)C1CN(C(=O)C(C)Oc2ccccc2Cl)c2ccccc2O1 (configuration not stated) | i | 11 | -5.2* | 0 | 84 | 6 | 71%* | i
CCN1CCC(Nc2ccnc3cc(Cl)ccc23)CC1 | i | 26 | -6.6* | 0 | 238 | 10 | i | 4.2*
CCOC(=O)N1CCN(S(=O)(=O)c2ccc(OC)c(Cl)c2)CC1 | i | 18 | i | -1 | -3 | 13 | . | .
C=C1CCN(Cc2ccccc2)S(=O)(=O)c2ccccc21 | 9* | -41 | i | -1 | 42 | 51* | . | . | NALP3 yeast conf=66*;Casp1 ASC ctr=29;NALP3 retest=35;CHT activ conf=26*;HEK293 MP dye=i
COc1ccc(C(=O)Nc2ccccc2C(=O)NCCCn2ccnc2)cc1 | . | 28 | . | . | -39 | . | . | .
Cc1ccccc1NC(=O)CC(O)(C(F)(F)F)C(F)(F)F | i | -19 | i | 0 | 69 | 1 | . | .
Cc1cc(NC(=O)CSc2nnc(C(F)(F)F)n2C)no1 | . | . | . | 0 | -2 | 3 | . | .
COc1ccc(NC(=O)/C(C#N)=C\c2ccc(Br)o2)cc1 | i | . | i | -1 | 7 | 14 | . | .
COc1ccccc1NC(=O)/C(C#N)=C/c1ccc(OCCN2CCOCC2)c(OC)c1 | i | 6 | -6* | -1 | 431 | 14 | i | i
O=C(c1ccc(NS(=O)(=O)c2ccc3[nH]c(=O)[nH]c3c2)cc1)N1CCN(c2ccccc2O)CC1 | i | . | i | 0 | 134 | 11 | . | .
O=C1c2ccccc2C(=O)c2c1ccc(C(=O)N1CCCCC1)c2NCCO | i | 1 | i | 0 | -3 | 39 | . | .
COc1ccc(C(=O)O)cc1S(=O)(=O)Nc1ccccc1-c1ccccc1 | i | 13 | i | 0 | 3 | 5 | . | .
Clc1cncc(Cl)c1N/N=C/c1ccncc1 | i | 31 | i | -1 | 13 | 65* | . | . | NALP3 yeast conf=30;CHT activ conf=51*;HEK293 MP dye=-53*
C=CCN(CC=C)S(=O)(=O)c1ccc2nc(NC(=O)C(C)C)sc2c1 | i | -2 | -7.3* | 1 | 103 | 4 | 43%* | i
O=C1c2cccc3c(Nc4ccccc4Cl)c([N+](=O)[O-])cc(c23)C(=O)N1CCO | i | 16 | -5.5* | 0 | -1 | 54* | 71%* | i | NALP3 yeast conf=71*;Casp1 ASC ctr=56*;NALP3 retest=56*
c1ccc2[nH]c(CSc3nc4ccccc4s3)nc2c1 | i | 6 | -6* | -3 | -6 | 59* | i | i | NALP3 yeast conf=75*;Casp1 ASC ctr=55*;NALP3 retest=61*
Cc1ccc(-c2csc(NC(=O)c3ccc(F)cc3)c2C(=O)O)cc1 | i | 46 | -6.4* | -6 | -32 | 83* | 53%* | i | NALP3 yeast conf=91*;Casp1 ASC ctr=92*;NALP3 retest=38
Cc1ccc(-c2csc(NC(=O)c3ccccc3F)c2C(=O)O)cc1 | i | 4 | -5.1* | -5 | -10 | 71* | 45%* | i | NALP3 yeast conf=86*;Casp1 ASC ctr=76*;NALP3 retest=64*
Cc1cccnc1Nc1nc(-c2ccccn2)cs1 | i | 12 | i | -10 | . | 74* | . | . | NALP3 yeast conf=84*;Casp1 ASC ctr=97*;NALP3 retest=92*
COc1ccc(S[C@@H](CCN2CC[C@H](O)CCC2=O)c2ccccc2)cc1 | . | . | . | 3 | -10 | 10 | . | .
CCN(CC)S(=O)(=O)c1cc(C(=O)Nc2nncs2)c(Cl)cc1Cl | i | 2 | -9.5* | 1 | -15 | 17 | 50%* | i
SMILES | CHT allo act | NALP1 yeast inh | CHT block | Bfl-1 A1 inh | Mot1-301 SUMO | NLRP3 yeast inh | CHT inh conf | HEK293 CHT ctr | others
CCC1CCCCN1CCCNC(=O)c1cn(CC)c2ccc(S(=O)(=O)N(C)C3CCCCC3)cc2c1=O (configuration not stated) | i | 29 | -8.3* | 0 | 3 | 1 | 50%* | 2.8*
O=C(/C=C/c1ccccc1[N+](=O)[O-])c1ccccc1Br | i | 3 | i | 0 | 36 | 42 | . | .
O=C(O)CCN1C(=O)CC(N2C(=O)/C(=C/c3ccc(Cl)cc3)SC2=S)C1=O (configuration not stated) | i | 43 | -6.2* | 0 | -4 | 3 | 58%* | i
Cc1ccc(-n2c(O)c(/C=N/Nc3ccc(S(=O)(=O)N4CCOCC4)cc3[N+](=O)[O-])c3ccccc3c2=O)c(C)c1 | i | 31 | -5.1* | 0 | -15 | 20 | 27%* | i
CC(C)CN1CCC(=O)N([C@H](CSc2ccccc2)Cc2ccccc2)CC1 | 13* | 14 | i | 0 | -3 | 7 | . | . | CHT activ conf=42*;HEK293 MP dye=i
Cc1ccc(C)c(N2N=C(C(=O)OCC(=O)N(C)c3ccccc3)CCC2=O)c1 | . | . | . | . | . | 4 | . | .

Source: PubChem BioAssay (several laboratories)
